The record followed here is PubChem BioAssay AID1745849 (National Center for Advancing Translational Sciences (NCATS), 2022).

The structures appear in SMILES notation. Among all 2,100 compounds or so, about 320 (15%) were called active. Another 52% or so got no clear call; they are omitted. Calls follow the shape of the dose curve; as a rule, active = well fitted cell-killing curve with a large enough effect; inconclusive = small, poorly fitted or top-dose-only effect, or effect the other way; inactive = flat fitted curve, though single readings scatter. The list shows a part of the results. Entries that show only a call come without a potency.
Potency is read from the fitted curve at half-maximal effect.

A short description of the experiment: Viability Counterscreen for CMV-Luciferase Assay of Inhibitors of ATXN expression. Also: nearly all actives have a fitted effect of over 55% in size. The note with it: HEK-293 CMV-luciferase cells viability, protease fluorescence, 24 h. Summed up: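 HEK-293 cells stably expressing a CMV-luciferase reporter were exposed to compounds at several concentrations for 24 hr at 37 degree C. Viability was read as Gly-Phe-AFC fluorescence (25 uM final, 30 min). SteadyGlo luminescence was then measured after 5 min.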
As for `Cc1nc(SC2CC(=O)N(c3ccccc3)C2=O)n[nH]1` (stereo not drawn), the Potency result is “inactive”.

`O=C(Nc1nc(-c2ccccn2)cs1)Nc1ccc(F)cc1F`: the Potency was 11.2 µM (active).

Regarding `O=S(=O)(Cc1cc(NCc2ccccc2)nc(-c2ccccn2)n1)c1ccccc1`, the Potency result is “inactive”.

Regarding `Cc1cc(/C=N/n2cnnc2)c(C)n1-c1ccc(OCc2ccc(Cl)cc2Cl)cc1`, the Potency is 28.2 µM (active).

Turning to `COc1ccccc1NC(=S)NC(=O)c1ccc(Cn2cc(Br)cn2)cc1`, the Potency entry is “inactive”.

`COc1ccc(CC(N)c2csc(Nc3ccc(C(=O)c4ccccc4)cc3)n2)cc1` (stereo not drawn): the Potency result is “inactive”.

Turning to `COC(=O)c1sc(NC(=O)c2ccc(OC)cc2OC)nc1C`, the Potency entry is “inactive”.

Turning to `COc1ccc(N(CC(=O)N2CCN(c3ccc(Cl)cc3)CC2)S(=O)(=O)c2c(C)n[nH]c2C)cc1`, the Potency entry is “inactive”.

For `COc1ccc(NC2=NCC(Cc3ccc(Br)cc3)S2)cc1` (stereo not drawn), the Potency entry is “inactive”.

In the case of `CN(C)CCCN(C(=O)c1ccc(S(=O)(=O)N2CCCCCC2)cc1)c1nc2ccc(Br)cc2s1`, the Potency entry is “inactive”.

Turning to `Cn1c(SCC(=O)Nc2cc(Cl)cc(Cl)c2)nnc1-c1ccc2nonc2c1`, the Potency entry was “inactive”.

As for `NNC(=O)c1sc2cc(C(F)(F)F)cnc2c1-c1cccs1`, the Potency entry is “inactive”.

Regarding `O=C(N/N=C1\CCCc2c1[nH]c1ccc(Cl)cc21)c1ccncc1`, the Potency result is “inactive”.

Take `Cc1ccc(Cc2cnc(NC(=O)/C(C#N)=C/c3ccc(-c4cccc([N+](=O)[O-])c4)o3)s2)cc1`: the Potency is 20 µM (active).

Regarding `COc1ccc(-c2cc(C3CCN(c4ccc(C(C)=O)cc4[N+](=O)[O-])CC3)[nH]n2)cc1`, the Potency is 14.1 µM (active).

As to `NC(=O)c1c(NC(=O)c2ccc(S(=O)(=O)N3CCOCC3)cc2)sc2c1CCCCC2`, the Potency result was “inactive”.

As to `CC1=CC(C)(C)N2C(=O)C3(SCC(=O)N3c3ccc(F)cc3)c3cc(C)cc1c32` (stereo not drawn), the Potency entry was “inactive”.

Turning to `COc1ccc(C)cc1Nc1nc(N)c2cc(OC)c(OC)cc2n1`, the Potency result was “inactive”.

Take `c1nc(CCO[C@H]2CCCCO2)cc2cc3c(cc12)OCO3`: the Potency result was “inactive”.

`Cc1nn(-c2ccccn2)c2c1C(=O)CC(C)(C)C2N=[N+]=[N-]` (stereo not drawn): the Potency result is “inactive”.

For `Cc1ccc2c(Cl)cc(Cl)c(O)c2n1`, the Potency entry was “inactive”.

Turning to `COc1ccc(Cl)cc1C(=O)Nc1ccccc1N1CCN(C(=O)C(C)C)CC1`, the Potency result was “inactive”.

For `CN(C)S(=O)(=O)c1cccc(N2C(=O)CC3(CCCCC3)CC2=O)c1`, the Potency entry is “inactive”.

Take `Cc1cc(Br)ccc1NC(=O)c1cnc(N2CCN(c3ccccn3)CC2)c2ccccc12`: the Potency result is “inactive”.

With `Cc1sc(NC(=O)c2cc(-c3ccc(Cl)cc3)nc3ccccc23)c(C(N)=O)c1C`, the Potency was 8.91 µM (active).

Turning to `O=C(N/N=C/c1ccccc1O)c1cccc(C(F)(F)F)c1`, the Potency entry was “inactive”.

On to `COc1ccc(OCCNC(=O)C2(C)CCN2Cc2ccc3ccccc3c2)cc1` (stereo not drawn), for which the Potency entry is “inactive”.

Consider `C/[N+]([O-])=C\c1cccc(OCCN2CCN(c3ncc(C(F)(F)F)cc3Cl)CC2)c1`, for which the Potency result was “inactive”.

As to `Cn1c(SCC(=O)N/N=C/c2ccc([N+](=O)[O-])s2)nnc1-c1ccccc1`, the Potency is 20 µM (active).

Take `CC(=O)c1cccc(-c2ccnc3c2CC(C(=O)Nc2ccc(F)c(Cl)c2)O3)c1` (stereo not drawn): the Potency entry is “inactive”.

Turning to `CCc1ccc(-c2nc(CS(=O)CC(=O)NCc3ccco3)c(C)o2)cc1` (stereo not drawn), the Potency entry was “inactive”.

Consider `Cc1sc2nc(CN3CCCC3)nc(N3CCC(C(N)=O)CC3)c2c1C`, for which the Potency result was “inactive”.

As to `COc1ccc([C@@]2(C(C)C)ON(c3ccccc3C(F)(F)F)C2=O)cc1`, the Potency result was “inactive”.

Take `O=C1/C(=C\c2cc(Cl)c(O)c(Cl)c2)SC(=S)N1Cc1ccccc1`: the Potency entry was “inactive”.

For the compound `COc1cccc(OCC(=O)Nc2cc(Cl)ccc2Oc2ccccc2)c1`, the Potency result was “inactive”.

`CCOC(=O)c1c(C)sc2c1N(C(=O)CN(CC)CC)c1cc(Cl)ccc1S2`: the Potency was 15.8 µM (active).

Regarding `CC[n+]1c(/C=C/c2c[nH]c3ccccc23)ccc2cc(C)ccc21`, the Potency was 12.6 µM (active).

Regarding `COCCCNC1=C(Cl)C(=O)c2ccccc2C1=O`, the Potency was 25.1 µM (active).

Turning to `CCC(C)(C)c1ccc(OCCCC[n+]2ccc(C)cc2)c(C(C)(C)CC)c1`, the Potency entry is “inactive”.

Regarding `CCN1CC2=C(OC(N)=C(C#N)C2c2cccs2)/C(=C\c2cccs2)C1` (stereo not drawn), the Potency result is “inactive”.

In the case of `N#C/C(=C\Nc1ccc2cn[nH]c2c1)c1nc(-c2ccc(Cl)cc2)cs1`, the Potency entry is “inactive”.

With `Clc1cccc(-c2nc(NCc3cccnc3)c3ccccc3n2)c1`, the Potency result is “inactive”.

Turning to `Cc1ccc(C(=O)NNC(=O)CCCN2C(=O)/C(=C/c3ccccc3Cl)SC2=S)cc1`, the Potency result was “inactive”.

In the case of `CCC(=O)NC(C)c1cc(Cl)c2cccnc2c1O` (stereo not drawn), the Potency entry was “inactive”.

Turning to `CCCCCn1c(=O)c2ccccc2n2c(CCl)nnc12`, the Potency is 14.1 µM (active).

With `O=C(CSc1nc2ncc(Cl)cc2[nH]1)Nc1cccc(F)c1`, the Potency result is “inactive”.

`CC(=O)c1sc(C(C)(C)C)cc1NC(=O)/C=C/C(=O)O`: the Potency entry is “inactive”.

As to `C/C(=N\NC(=O)CSCc1ccc([N+](=O)[O-])cc1)c1ccccc1O`, the Potency entry is “inactive”.

Regarding `CCN(CCCn1c(=S)[nH]c2ccc(N3CCOCC3)cc2c1=O)c1ccccc1`, the Potency result was “inactive”.

For the compound `CC(=O)NC(C)c1cc(Cl)c2cccnc2c1O` (stereo not drawn), the Potency entry is “inactive”.

Regarding `CCCC(=O)NC(c1ccco1)c1cc(Cl)c2cccnc2c1O` (stereo not drawn), the Potency result was “inactive”.

For the compound `COc1ccc2c(Cl)c(C(=O)NN)sc2c1`, the Potency result was “inactive”.

Take `O=C(Nc1ccc(N2CCOCC2)c(Cl)c1)c1c(F)c(F)c(F)c(F)c1F`: the Potency entry is “inactive”.

Regarding `Fc1ccc2[nH]c3c(N4CCSCC4)ncnc3c2c1`, the Potency was 17.8 µM (active).

On to `Cc1ccc(NC(=O)COc2ccc(Br)cc2CO)cc1S(=O)(=O)N1CCOCC1`, for which the Potency result was “inactive”.

As for `Cc1ccc2nc3cc([N+](=O)[O-])cc([N+](=O)[O-])c3cc2c1`, the Potency was 11.2 µM (active).

On to `OC(c1ccc(Cl)cc1)c1ncc(-c2cccc(C(F)(F)F)c2)[nH]1` (stereo not drawn), for which the Potency result was “inactive”.

For the compound `CC(=O)c1c(C)[nH]c(C(=O)Nc2nc(-c3ccc(-c4ccccc4)cc3)cs2)c1C`, the Potency is 11.2 µM (active).

On to `Cc1ccc(/C=C2/CNC/C(=C/c3ccc(C)cc3)C2=O)cc1`, for which the Potency was 8.91 µM (active).

For `Cc1cccc(OCCCC(=O)Nc2nccs2)c1`, the Potency entry was “inactive”.

As to `Cc1ccc(NC(=O)CCC(=O)c2cc(C)sc2C)nc1`, the Potency result was “inactive”.

For the compound `Cn1c(=O)c2cc(NC(=O)Nc3cccnc3)ccc2n1Cc1ccc(Cl)cc1`, the Potency result is “inactive”.

As to `C=CCn1cnc2c(c1=O)c1nc3ccccc3nc1n2/N=C/c1cc(OC)c(OC)c(OC)c1`, the Potency was 11.2 µM (active).

With `CN(C)CCCN(C(=O)c1ccc(S(=O)(=O)N2CCCC2)cc1)c1nc2ccc(Br)cc2s1`, the Potency is 31.6 µM (active).

As for `CCCC(=O)N1CCCC(c2cc(C(=O)Nc3ccccc3)no2)C1` (stereo not drawn), the Potency entry was “inactive”.

Consider `Cc1ccccc1NC(=O)CSc1n[nH]c(-c2ccccn2)n1`, for which the Potency is 20 µM (active).

Take `O=c1c2c(-c3ccccc3)csc2nc2c3ccccc3c(NCCN3CCOCC3)nn12`: the Potency result was “inactive”.

With `CCOC(=O)COc1ccc(Br)cc1/C=C/c1[nH]c(=O)[nH]c(=O)c1[N+](=O)[O-]`, the Potency entry is “inactive”.

Turning to `COC(=O)N/N=C/c1cn(CC(C)COc2ccccc2)c2ccccc12` (stereo not drawn), the Potency result was “inactive”.

With `O=C(Nc1ccc(N2CCN(C(=O)c3ccco3)CC2)c(Cl)c1)c1cccs1`, the Potency was 28.2 µM (active).

For the compound `COC(=O)c1ccc(C(=O)Nc2cc(Cl)ccc2Cl)cc1NC(=O)c1ccc(N(C)C)cc1`, the Potency result was “inactive”.

`CCn1c2ccccc2c2cc(NC(=O)COC(=O)c3ccccc3F)ccc21`: the Potency entry is “inactive”.

For `Cc1ccc2c(Cl)cc(Cl)c(OCC(=O)Nc3cc(S(=O)(=O)N(C)C)ccc3C)c2n1`, the Potency result is “inactive”.

For the compound `CC(C)(C)S(=O)(=O)/C(C#N)=N/Nc1ccc(Cl)cc1`, the Potency was 25.1 µM (active).

For `CS(=O)(=O)Nc1cccc(NC(=O)c2cccc3c(-c4cccc(C(N)=O)c4)coc23)c1`, the Potency is 17.8 µM (active).

As for `Cc1ccccc1SCC(=O)N1CCN(c2ccc(C(F)(F)F)cn2)CC1`, the Potency result is “inactive”.

As for `CCn1c2ccccc2c2cc(/C=C(/C#N)C(N)=S)ccc21`, the Potency result is “inactive”.

Turning to `COc1ccc(/C=C2\SC(=S)N(CCCC(=O)NNC(=O)c3ccccc3O)C2=O)cc1`, the Potency was 20 µM (active).

For the compound `CCN(CC(=O)Nc1cccc(OC)c1)CC(=O)Nc1ccc(Br)c(C)c1`, the Potency was 17.8 µM (active).

Regarding `CCCCC(=O)N(C)c1c(CC)nc2c(OCc3ccc(Cl)cc3Cl)cccn12`, the Potency entry was “inactive”.

As for `CC1(C)COCN1S(=O)(=O)c1ccc(C(=O)Nc2nnc(-c3ccc(Cl)s3)o2)cc1`, the Potency entry was “inactive”.

Consider `C=CCc1cccc(CNc2nc3ccccc3n2C(C)C)c1O`, for which the Potency result is “inactive”.

On to `Cc1cc(N/N=C/c2ccccc2[N+](=O)[O-])nc(-n2nc(C)cc2C)n1`, for which the Potency was 12.6 µM (active).

Take `Cc1cccc(N=C2NN=C(c3c(C)[nH]c4ccccc34)CS2)c1`: the Potency is 25.1 µM (active).

Consider `O=C(Nc1cccc(Br)c1)c1ccc(Cl)c(S(=O)(=O)N2CCOCC2)c1`, for which the Potency result was “inactive”.

As to `COc1cc2cc(C(=O)NC(C)c3cccc4ccccc34)c(N)nc2cc1OC` (stereo not drawn), the Potency entry is “inactive”.

`C/C(=N\NC(=O)C(C)n1nc(C)c([N+](=O)[O-])c1C)c1ccccc1O` (stereo not drawn): the Potency entry was “inactive”.

For the compound `COc1cc(C(=O)O/N=C(\N)Cc2ccc([N+](=O)[O-])cc2)cc(OC)c1OC`, the Potency was 3.16 µM (active).

On to `NNC(=O)/C(=N/Nc1ccccc1)S(=O)(=O)c1ccc(Cl)cc1`, for which the Potency was 10 µM (active).

With `OC[C@@H]1CN(Cc2ccncc2)C[C@H](n2cnc3c(N4CCN(c5ccccc5)CC4)ncnc32)O1`, the Potency result was “inactive”.

As for `CC[C@H]1CN2CCc3cc(OC)c(OC)cc3C2C[C@@H]1C[C@H]1NCCc2cc(OC)c(OC)cc21` (stereo partly drawn), the Potency was 0.316 µM (active).

On to `O=C(c1cccc(Cl)c1)c1nn(-c2ccccc2)c(=O)cc1C(F)(F)F`, for which the Potency was 22.4 µM (active).

`COc1ccc(CCCNC(=O)C2Cc3c(-c4cccc(NC(C)=O)c4)ccnc3O2)cc1` (stereo not drawn): the Potency result was “inactive”.

On to `Clc1ccc(COC(Cn2ccnc2)c2ccc(Cl)cc2Cl)c(Cl)c1` (stereo not drawn), for which the Potency result was “inactive”.

Take `COc1ccc(CCn2c(C)cc(C(=O)CSc3nc(N)cc(=O)[nH]3)c2C)cc1`: the Potency entry is “inactive”.

For `CCOC(=O)C(C(C)=O)c1c(Br)c(O)c(O)c2c(C(=O)c3ccc(C)cc3)coc12` (stereo not drawn), the Potency is 10 µM (active).

Regarding `Cc1ccc(Nc2c(-c3ccccn3)nc3cccc(C)n23)cc1`, the Potency was 3.98 µM (active).

For the compound `OCC1(CCOc2ccccc2)CCN(CC2=Cc3cc(Cl)ccc3OC2)CC1`, the Potency entry is “inactive”.

Turning to `CCOc1ccccc1C(=O)Nc1ccc2nc(N3CCN(c4ncccn4)CC3)cc(C)c2c1`, the Potency result is “inactive”.

Consider `Cc1cc(C)c2nc(NNC(=O)c3ccc(S(=O)(=O)N4CC(C)CC(C)C4)cc3)sc2c1` (stereo not drawn), for which the Potency entry was “inactive”.

Consider `CN1C2CCC1/C(=C\c1ccccc1)C(=O)/C2=C\c1ccccc1`, for which the Potency was 10 µM (active).

Regarding `OC(c1ccccc1)(c1nc(-c2cc3ccccc3o2)cs1)C(F)(F)F` (stereo not drawn), the Potency entry was “inactive”.

As for `COc1ccc(Br)cc1C(=O)NC(=S)Nc1ccc(CN2CCOCC2)cc1`, the Potency result was “inactive”.
